# Most compounds without a hit are left out; they make up all but 4.8% or so of the library.
# DAX1 inh-1: NR0B1 (DAX1) inhibition | P51843 | HEK293 Gal4-DAX1 luciferase reporter, luminescence | inhibition, % at 6.75 µM | 0.99% of 340,000 active | AID 504766;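 active = inhibition above the mean over all tested compounds plus 3 SD, cut at about 4.2% in these data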;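 also: 0% = DAX1-transfected cells with DMSO and 100% = empty-vector control cells with DMSO; inhibition shows as a rise in luminescence from relieved DAX1 repression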
# Target sequence (P51843 207-470 limits assumed): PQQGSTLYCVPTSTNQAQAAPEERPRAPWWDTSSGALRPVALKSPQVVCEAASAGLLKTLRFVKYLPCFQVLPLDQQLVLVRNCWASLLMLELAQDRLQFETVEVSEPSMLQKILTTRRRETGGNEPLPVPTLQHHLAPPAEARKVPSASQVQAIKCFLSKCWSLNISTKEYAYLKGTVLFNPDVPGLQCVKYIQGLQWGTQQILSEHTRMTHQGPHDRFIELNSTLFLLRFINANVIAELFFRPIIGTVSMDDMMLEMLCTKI
# DAX1 inh-2: inhibitors of DAX1 repression of SF-1 activated StAR promoter | HEK293T StAR-luciferase reporter, SF-1/DAX-1 repression relief | inhibition, % at 6.8 µM | 1.1% of 370,000 active | AID 652010;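 active = inhibition above the mean over all tested compounds plus 3 SD, cut at about 3.6% in these data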;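 also: 0% = DAX-1 cells with DMSO and 100% = cells lacking DAX-1 with DMSO; higher inhibition means more luminescence from relief of DAX-1 repression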
# hcDAF12 agonist: activators of H. contortus DAF-12 nuclear receptor | HEK293 hcDAF-12 lit1-tk-luc reporter, luminescence; 0% DMSO, 100% Δ7-dafachronic acid | 1.4% of 370,000 active | AID 652067 | activation, % at 6.8 µM;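 active = activation above the mean of all tested compounds plus 3 SD, cut at about 5.5% in these data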;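 also: 100% = response to 3 µM Δ7-dafachronic acid high control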
# hgDAF-12 ag: activates the H. glycines DAF-12 receptor ligand-binding domain; HEK293 GAL4-hgDAF12 UAS-luciferase reporter, agonist luminescence; normalized to butyrate control; activation, % at 6.8 µM; 1.8% of 370,000 active; AID 687014;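 active = activation above a cutoff set at the mean of all screened compounds plus 3 SD, cut at about 10% in these data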;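 also: 0% = DMSO wells and 100% = sodium butyrate wells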
# SMARCA2 act: SMARCA2 function activation, primary screen | 1% of 370,000 active | activation, % at 9.1 µM | MG213 cells, MMTV-luciferase reporter, dexamethasone, overnight; in the data active = activation above about 7.8%;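 also: 0% = vehicle wells and 100% = reference activator wells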
# ssDAF12 agonist: activates DAF-12 receptor from parasite S. stercoralis; 1% of 370,000 active; HEK293 ssDAF-12/GRIP1 lit1-tk-luc reporter, luminescence; % of 3 µM dafachronic acid response; activation, % at 6.8 µM; AID 652126;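 active = activation above the mean over all tested compounds plus 3 SD, cut at about 0.9% in these data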;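 also: 0% = DMSO-only wells and 100% = 3 µM delta7-dafachronic acid wells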
# LXRb hcDAF ctr: LXR-beta agonism as hcDAF-12 counter-screen. shares compounds with hcDAF12 agonist. HEK293 Gal4-LXR tk-luc reporter, luminescence, 24 h; normalized: DMSO 0%, positive control 100%. activation, % at 6.8 µM. 3,400 tested, under 10 active. AID 743027;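 active = mean percent activation of the reporter above a cutoff set as the average over tested compounds plus their standard deviation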
# hcDAF12 ag: confirmation of H. contortus DAF-12 agonists. 61% of 3,400 active. AID 743032. shares compounds with hcDAF12 agonist. activation, % at 6.8 µM. HEK293 hcDAF-12 lit1-tk-luc reporter, luminescence; % of Δ7-dafachronic acid response;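 active = mean activation across triplicate tests above the threshold derived from the earlier primary screen, cut at about 5.5% in these data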;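 also: 0% = DMSO only wells and 100% = 3 µM Δ7-dafachronic acid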
# * hit, by the source's call; . = not tested or not shown.
SMILES,DAX1 inh-1,DAX1 inh-2,hcDAF12 agonist,hgDAF-12 ag,SMARCA2 act,ssDAF12 agonist,LXRb hcDAF ctr,hcDAF12 ag
Cc1ccc(C2C(C(=O)O)c3ccccc3C(=O)N2C)c(C)c1 (configuration not stated),-0.3,0.7,0.5,-1.9,-0.8,-1.4,.,.
CCOC(=O)C/C(=N\Nc1ncnc2ccccc12)c1ccccc1,1.1,1.6,11.1*,5.9,-1.4,0.8,0.0,4.9
Cc1nnc(SCC(=O)c2ccc(Cl)cc2)n(N)c1=O,0.8,2.9,9.6*,7.3,2.1,0.7,0.8,3.5
CC(=O)Nc1ccc(C(=O)Nc2ccc3c(c2)OCO3)cc1,1.6,0.7,-0.2,6.5,-0.6,-0.9,.,.
O=C(CNc1ccccc1C(=O)O)c1ccccc1,1.0,0.9,7.7*,1.1,3.0,0.5,-0.3,-0.2
Cc1ccc(S(=O)(=O)N2CN(CC3CCCO3)c3nc4ccccc4nc32)c(C)c1 (configuration not stated),0.2,0.6,8.1*,3.3,4.1,-0.6,-0.4,0.1
CC(=O)/C(N=Nc1cc(C)ccc1O)=C(\C)O,2.2,-0.1,9.2*,-0.4,-2.5,0.3,0.0,6.3*
CCOC(=O)N1CCN(C(=O)C[C@H]2C[C@@]3(C(=O)OC)C(=C[C@H](COCc4ccccc4)O[C@@H]3C)N(CCC3=CCCCC3)C2=O)CC1,.,-0.7,-0.9,-2.9,-4.6,-1.6,.,.
CCCc1nc2oc3ccccc3c(=O)c2c(=O)n1-c1ccccc1,.,0.5,9.5*,4.3,1.8,1.2*,0.5,8.0*
CCCCCNC(=O)C(c1ccncc1)n1c(=O)c(-c2cc3ccccc3[nH]2)nc2ccccc21 (configuration not stated),.,4.3*,9.2*,8.4,0.3,0.9*,0.3,9.9*
C=CCn1c(SCc2c(Cl)cccc2Cl)nnc1-c1cccc(C)c1,.,-2.5,-3.3,-4.6,-5.3,-2.4,.,.
COC(=O)/C=C(\C)N=Nc1c(O)[nH]c2ccccc12,1.3,0.2,7.3*,1.4,7.1,0.4,-0.1,6.8*
CC(C)CC1c2[nH]c3ccccc3c2CCN1C(=O)c1cnccn1 (configuration not stated),.,1.4,9.6*,4.8,4.2,0.9*,1.1,12.3*
Cn1c(NC(=O)C[n+]2cc(-c3ccccc3)n3c2CCC3)cc(=O)n(C)c1=O,-0.8,0.3,7.1*,2.2,-2.2,-1.0,-0.3,0.3
Oc1[nH]c2ccccc2c1N=Nc1cccc(Cl)c1,0.6,0.9,8.9*,9.0,1.5,1.2*,1.0,13.3*
O=C/C(=C\Nc1ccccn1)c1nc2cc(Cl)ccc2o1,1.7,0.8,6.8*,2.3,6.9,0.9*,0.1,3.6
CCOC(=O)[C@]12CCCC=C1N(CCCOC)C(=O)[C@@H]2CC(=O)NCc1cccs1,.,-1.2,-1.1,-0.1,-0.1,-1.1,.,.
CC1CCCC(C)N1C(=O)c1cc(-c2ccc3c(c2)OCO3)on1 (configuration not stated),0.6,2.2,6.6*,11.3*,3.7,-0.1,0.7,4.8
COC(=O)c1cc(-c2ccc(OC)cc2)on1,-0.7,-0.2,-1.8,-0.7,-0.5,-1.6,.,.
O=S1(=O)c2ccc(N3CCN(Cc4ccccc4F)CC3)cc2Oc2ccccc2CN1Cc1cn(Cc2ccc(C(F)(F)F)cc2)nn1,.,-0.1,0.1,0.8,-1.6,-0.9,.,.
COc1ccccc1NS(=O)(=O)c1cc(NC(=O)c2ccncc2)ccc1N1CCOCC1,0.7,-0.3,-3.0,-1.9,3.9,-1.6,.,.
CCC[C@H]1[C@@H](OC(=O)NCc2ccc(Cl)cc2)CC[C@@]23CCCN2C(=O)CCC[C@@H]13,.,.,-3.3,-1.3,.,-1.0,.,.
O=C(NCc1ccco1)O[C@@H]1CC[C@@]23CCCN2C(=O)CCC[C@H]3C1,.,.,-0.7,0.2,.,-1.2,.,.
CC(CSC(=O)c1ccccc1)C(=O)N1c2ccccc2CC1C(=O)O (configuration not stated),.,0.2,7.5*,5.5,-2.1,0.8,-0.3,5.4
C[C@H]1[C@@H](N)CC[C@@]23CCCN2C(=O)CCC[C@@H]13,.,.,2.5,3.4,.,-0.6,.,.
SMILES,DAX1 inh-1,DAX1 inh-2,hcDAF12 agonist,hgDAF-12 ag,SMARCA2 act,ssDAF12 agonist,LXRb hcDAF ctr,hcDAF12 ag
Nc1nc2ncccn2c1-c1ccc(C(F)(F)F)cc1,.,-0.8,6.9*,-1.7,-0.3,0.1,-0.2,-0.7
C=CCN1CCN(C(=O)c2oc3ccccc3c2C)CC1,-0.1,0.5,7.5*,0.4,-2.4,-0.8,-0.2,1.8
COC(=O)C1=C(C)N(Cc2cccc(C(F)(F)F)c2)C(=NCc2cc(OC)c(OC)c(OC)c2)NC1c1cccc(Cl)c1 (configuration not stated),.,0.8,1.6,-0.7,-3.4,-0.6,.,.
O=C(COc1ccc2c(c1)OCO2)Nc1nccs1,-2.5,2.2,7.5*,11.5*,6.9,1.1*,1.0,6.0*
Cc1ccc(NC(=S)N2CCCC(CO)C2)c(C)c1 (configuration not stated),1.7,1.6,6.9*,11.2*,1.6,-0.1,0.0,2.4
CCOC(=O)N1CCN(C(=O)c2cc3c(=O)n4cccc(C)c4nc3s2)CC1,2.2,0.1,7.4*,1.8,-0.5,-0.4,-0.4,3.4
CN1CCN(c2ccc(-c3ccc4ccccc4n3)cc2)CC1,-4.8,-3.9,-7.8,-18.1,-10.7,-3.8,.,.
COC(=O)[C@]12C[C@H](CC(=O)N3CCCC3)C(=O)N(Cc3ccc(Cl)cc3Cl)C1=C[C@H](C(C)(C)C)O[C@@H]2C,.,0.1,-3.0,0.1,-3.3,-1.0,.,.
Nn1cnc2scc(-c3ccc(Cl)cc3)c2c1=O,1.1,-0.3,6.9*,9.1,3.9,1.7*,0.1,1.0
COc1ccccc1N1CCN(S(=O)(=O)c2ccc3c(c2)CCC(=O)N3)CC1,.,-1.1,-1.7,-1.6,-0.1,-1.3,.,.
Cc1ccc(/C=N/NC(=O)c2ccc(Br)o2)s1,1.9,1.7,3.8,8.0,3.9,-0.8,.,.
Cc1ccc(CNC(=O)OC(C)(C)C)c(/C=C/S(=O)(=O)NCCc2ccccc2)c1,.,-2.4,-5.4,-3.3,-6.6,-2.2,.,.
CCOC(=O)[C@@]12CCCC=C1N(CCc1ccc(Cl)cc1)C(=O)[C@H]2CC(=O)NCc1cccc(C(F)(F)F)c1,.,-1.1,-2.5,4.0,-5.0,-1.9,.,.
C[C@H]1[C@@H](OC(=O)Nc2cc(Cl)ccc2Cl)CC[C@@]23CCCN2C(=O)CCC[C@@H]13,.,.,-1.4,1.7,.,-1.6,.,.
OCC1CCCN(C(=S)Nc2ccc(OC(F)F)cc2)C1 (configuration not stated),0.7,1.0,10.7*,3.7,-1.4,-0.5,0.1,0.3
